S1P4 ag: activates the human S1P4 receptor; S1P4-expressing cell line, agonist reporter assay; activation, % at 4.98 µM; actives 0.35% (n = 220,000); AID 1509; in the data active = activation above about 11%;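 note: 0% = DMSO vehicle and 100% = reference agonist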
EP2 mod: EP2 receptor (human) modulation | P43116 | EP2-expressing cells, cAMP HTRF FRET, PGE2 co-stimulation | induction, % at 25 µM | actives 0.83% (n = 260,000) | AID 940;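 active = compounds whose cAMP rise, as percent of the full-agonist control response, exceeds 60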;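 note: rat C6 glioma line stably carrying human EP2 under a CMV promoter; the protocol text gives 20 µM as final concentration; 100% = response of wells given 1 µM PGE2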
Target sequence (P43116 whole entry, looked up): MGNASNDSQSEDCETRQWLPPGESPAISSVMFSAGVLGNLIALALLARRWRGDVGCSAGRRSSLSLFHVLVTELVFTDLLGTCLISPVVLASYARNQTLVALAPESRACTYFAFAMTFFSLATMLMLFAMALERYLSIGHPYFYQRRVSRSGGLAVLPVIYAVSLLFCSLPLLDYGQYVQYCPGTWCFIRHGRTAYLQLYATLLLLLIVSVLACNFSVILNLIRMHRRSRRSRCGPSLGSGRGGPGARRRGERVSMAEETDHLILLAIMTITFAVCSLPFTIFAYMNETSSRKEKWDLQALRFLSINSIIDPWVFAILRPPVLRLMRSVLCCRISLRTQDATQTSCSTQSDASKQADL
S1P4 antagonist: blocks the human S1P4 receptor; O95977; S1P4-expressing cells, antagonist mode, reporter read-out; inhibition, % at 4.98 µM; actives 0.26% (n = 220,000); AID 1510; in the data active = inhibition above about 29%;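 note: 0% = wells stimulated with agonist and 100% = vehicle wells without agonist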
S1P3 antagonist: blocks the human S1P3 receptor; CHO S1P3 NFAT-BLA reporter, FRET fluorescence, antagonist mode; actives 0.27% (n = 170,000); inhibition, % at 4.98 µM; AID 485; Q99500;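 active = inhibition above the plate cutoff, the mean inhibition of test wells on that plate plus 3 SD, cut at about 28% in these data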;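 note: cells challenged with S1P at its EC80 of 0.8 µM; blue over green emission ratio from cleaved BLA substrate after 4 h stimulation; 0% = S1P-stimulated wells and 100% = unstimulated DMSO-only wells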
EP2 antag: inhibitors of human EP2 prostaglandin E2 receptor; inhibition, % at 25 µM; actives 0.52% (n = 260,000); P43116; C6 glioma cells expressing human EP2, cAMP TR-FRET; cells stimulated with saturating PGE2;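 active = percent inhibition above 40 after rounding to a whole number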;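 note: rat C6 glioma host cells with rolipram phosphodiesterase inhibitor present; the protocol text gives 20 µM as final concentration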
S1P4 ag conf: human S1P4 agonism, confirmation; shares compounds with S1P4 ag; S1P4 agonist cell-based reporter assay; activation, % at 4.98 µM; actives 7% (n = 740); AID 1523; in the data active = activation above about 12%;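 note: 0% = vehicle and 100% = full reference agonist response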
S1P1 ag: activates human S1P1, counter-screen for S1P4 agonists | shares compounds with S1P4 ag | S1P1 agonist cell-based assay, activation | activation, % at 4.98 µM | actives 4% (n = 740) | AID 1563; in the data active = activation above about 21%;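 note: 0% = vehicle wells and 100% = reference agonist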
* hit, by the source's call; nt = no result given. Most compounds without a hit are left out; they make up all but 2% or so of the library.

SMILES	S1P4 ag	EP2 mod	S1P4 antagonist	S1P3 antagonist	EP2 antag	S1P4 ag conf	S1P1 ag
CCCCc1nc(Cl)c(CN2CCc3c(nc(N4CCCC4)[nH]c3=O)C2)[nH]1	nt	11.5	nt	nt	nt	nt	nt
COCCNC(=S)N1CCc2cc(OC)c(OC)cc2C1COc1cc(C)cc(C)c1 (centres undefined)	17.8*	23.4	-0.1	-14.4	6.4	-2.2	0.8
COc1cc(OC)cc(-c2nnc(SCc3ccc(Cl)cc3)o2)c1	nt	30.0	nt	nt	8.8	nt	nt
COc1ccc(NC(=O)CSc2nc(C)cs2)c(OC)c1	73.9*	-20.5	5.4	-5.7	4.2	-2.8	1.4
Cc1ccc(C(C(=O)NCc2ccco2)N(C(=O)CNC(=O)c2cccs2)c2c(C)cccc2C)cc1 (centres undefined)	80.9*	23.5	-1.3	-1.1	7.5	-1.5	-1.6
CC1(C)CC2(CCCN(C(=S)Nc3ccccc3)C2)CCO1 (centres undefined)	-0.9	-7.2	-21.5	8.6	2.8	nt	nt
CSc1nc2ccc(Br)cc2[nH]1	0.6	-1.4	-7.3	4.3	3.7	nt	nt
CC(=O)O[C@@H]1CC[C@@]2(C)C(C[C@@H](OC(C)=O)[C@@]3(C)C4=CC(=O)O[C@@H](c5ccoc5)[C@]4(C)CCC23)C1(C)C (some centres undefined)	nt	1.7	nt	nt	12.7	nt	nt
COc1cccc(C2c3[nH]c4ccccc4c3CCN2Cc2cnc(C)s2)c1OC (centres undefined)	1.5	32.4	12.8	5.6	2.4	nt	nt
O=C(COc1ccc2ccccc2c1)NNC(=O)Cc1ccccc1	13.0*	-27.9	-1.9	4.1	63.1*	-1.9	-1.2
COC(=O)c1cn(N(C)c2ncc(C(F)(F)F)cc2Cl)c(=O)c2ccccc12	-1.6	31.4	-13.2	nt	20.6	nt	nt
COc1ccc(C2=NOC(C(=O)NC(C)(C)C)C2)cc1 (centres undefined)	23.4*	-4.5	-16.4	-4.8	9.4	-2.0	-8.9
Cc1nc2cc(NC(=O)NCc3ccco3)ccc2o1	19.6*	8.3	-20.4	1.0	14.4	-2.0	2.6
Brc1cc2c(cc1Cn1c(-c3cncs3)nc3ccccc31)OCO2	1.2	50.2	-4.7	14.4	7.2	nt	nt
O=c1[nH]c(/C=C/c2cn(Cc3ccccc3)c3ccccc23)nc(O)c1[N+](=O)[O-]	nt	-4.9	nt	nt	7.8	nt	nt
Fc1ccc(CSc2ncnc3sc4c(c23)CCCC4)cc1	1.1	40.3	-11.8	nt	6.4	nt	nt
COc1ccc2[nH]c(=O)c(CN(CCCO)C(=S)NC(C)c3ccccc3)cc2c1 (centres undefined)	nt	-26.3	nt	nt	16.6	nt	nt
Cc1ccc(C(=O)NCCN2CCC(O)(c3ccc(F)cc3)CC2)s1	nt	-55.0	nt	nt	5.7	nt	nt
COc1ccc2cc(/C=N/NC(=O)c3ccc(CN(c4cccc(Cl)c4Cl)S(C)(=O)=O)cc3)c(Cl)nc2c1	42.6*	-13.0	15.8	4.4	6.8	-1.7	-5.1
C=CCc1c(O)c(CC)cc2c(C)cc(=O)oc12	27.7*	-2.5	-7.6	-2.4	8.7	6.0	6.6
COc1ccc(Cn2c(=O)sc3ccccc3c2=O)cc1	-0.1	4.7	12.5	4.1	1.8	nt	nt
O=C(NCC1CCCO1)/C(=C/c1ccccc1)NC(=O)c1ccccc1 (centres undefined)	27.8*	27.1	-25.1	13.8	6.4	-3.1	-6.2
N#Cc1cnn2ccc(-c3cc(N4CCOCC4)ccc3[N+](=O)[O-])nc12	13.9*	-31.5	-10.0	16.7	3.7	-2.2	3.2
Cc1ccc2[nH]c3c(N4CCc5ccccc5C4)ncnc3c2c1	1.7	-76.4	-3.9	nt	27.6	nt	nt
Cc1ccccc1-n1c(=O)c(C#N)cc2c(=O)n3ccccc3nc21	44.2*	12.8	-39.1	nt	7.7	27.1*	45.8*
SMILES	S1P4 ag	EP2 mod	S1P4 antagonist	S1P3 antagonist	EP2 antag	S1P4 ag conf	S1P1 ag
CCOc1cc(S(=O)(=O)NCCc2ccc(OC)c(OC)c2)c(OCC)cc1-n1cnnn1	72.8*	6.5	-11.8	nt	4.8	-1.6	-0.3
O=C(Cn1ncc2c1-c1ccccc1OC2)N1CCc2ccccc21	0.0	4.2	-2.7	9.9	8.6	nt	nt
CC(C)(C)c1ccc(C(=O)N2CCC(C(=O)NCc3ccncc3)CC2)cc1	16.4*	-0.1	-7.6	-10.1	13.6	-0.5	-1.0
O=C(O)c1ccc(N/N=C/c2ccc(-c3cccc(Cl)c3)o2)cc1	13.3*	2.4	-13.7	-16.6	13.8	2.6	9.3
COc1cccc(C(=O)C(C#N)=C(SC)SC)c1	0.0	-33.2	3.5	5.9	10.4	nt	nt
O=C(COc1ccc2ccccc2c1)NNC(=O)Cc1cccc2ccccc12	-0.1	-16.9	2.1	nt	5.5	nt	nt
NS(=O)(=O)c1ccc(CCNC(=O)CCCC2=NS(=O)(=O)c3ccccc3N2)cc1	17.3*	20.3	-4.6	-34.5	3.3	-1.4	-1.8
CCN(C(=S)Nc1ccc(C(C)=O)cc1)C1CCCCC1	41.7*	-26.6	-21.4	-4.3	5.6	-2.4	-4.9
CSc1ncc(C(=O)Nc2cccc(-c3csnn3)c2)cn1	nt	-70.8	nt	nt	6.0	nt	nt
COC(=O)c1ccc(C2NC(=O)C(=O)/C2=C(\O)c2ccc(OC)c(OC)c2)cc1 (centres undefined)	nt	-33.6	nt	nt	5.6	nt	nt
CCC(C)(C)n1nnnc1C(c1ccc2ncccc2c1)N1CCN(c2ccccc2F)CC1 (centres undefined)	nt	-15.5	nt	nt	13.9	nt	nt
Cc1ccc(S(=O)(=O)N2CCc3ccccc3C2CC(=O)O)cc1 (centres undefined)	25.9*	12.3	8.6	-19.2	7.0	-1.9	-1.5
COc1ccc(C(=O)C(CN2CCCC2)c2ccccc2)cc1 (centres undefined)	-1.6	5.8	3.1	nt	14.3	nt	nt
COc1cc(-c2nnc(-c3ccc(C)cc3)o2)cc(OC)c1OC	nt	-39.7	nt	nt	2.2	nt	nt
COc1cccc(C2Nc3ccc(I)cc3C3C=CCC32)c1OC (centres undefined)	nt	4.6	nt	nt	9.8	nt	nt
Cc1cc(/C=N/n2cnnc2)c(C)n1-c1ccc(OCc2ccc(Cl)cc2)cc1	-1.5	-2.7	-9.9	nt	9.5	nt	nt
O=C(CSC(=S)N1CCSCC1)c1ccccc1	53.0*	-46.0	7.8	0.4	5.3	-2.0	1.3
COc1cc(OC)c(C(C)=O)c(O)c1C	nt	21.5	nt	nt	4.6	nt	nt
O=C(NNc1c2ccccc2nc2ccccc12)C12CC3CC(CC(C3)C1)C2	13.0*	-30.1	-14.8	6.1	9.5	-1.9	-3.2
COc1cc(C(=O)NCC(=O)N/N=C/c2ccc(OC(=O)c3ccco3)cc2)cc(OC)c1OC	21.0*	-18.6	9.6	5.9	1.3	-1.7	-10.7
CCn1c(=O)c2c3c(sc2n2c(=S)[nH]nc12)CCC3	23.4*	0.1	-11.7	nt	-0.3	-2.0	-2.9
Cc1cc(OC(=O)CNC(=O)OC(C)(C)C)c2c(C)cc(=O)oc2c1	48.1*	1.9	-14.4	11.3	10.3	-2.1	-7.1
CCCN(CCC)C(=O)CC(c1ccccc1)c1cc(C)ccc1O (centres undefined)	50.9*	51.4	-8.1	nt	6.3	-2.0	1.8
CC1CN(C(=O)COC(=O)c2ccc(NC(=O)CC#N)cc2)CC(C)O1 (centres undefined)	11.1*	-1.9	-5.4	-6.0	7.5	-2.0	-3.2

Screening results as filed in PubChem BioAssay.
